In assay [1] the target is Lysosomal acid glucosylceramidase (Homo sapiens) (UniProt P04062). Briefly: Glucocerebrosidase-p2 (AID 348; in the data active = potency below about 10 µM; also: potency is read from the fitted curve at half-maximal effect). The conditions noted are these: purified GBA, blue fluorogenic substrate, 40 min. A digest of the protocol:
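Normal human glucocerebrosidase (0.2 nM) with blue fluorogenic substrate (80 uM final) in citrate/phosphate pH 5.9 with 10mM sodium taurocholate, 0.01% tween-20; 40 min RT, NaOH/glycine stop; fluorescence Ex 365/Em 440; AC50 from a titration from 0.6 nM upwards.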

A short description of assay [2]: AP1 Signaling Pathway (AID 357).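 Also: ME-180 reporter cells stimulated with EGF at its EC50 level; % is scaled to controls: 0 for no effect and ±100 for the full control effect.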 To be noted: ME-180 AP-1-bla reporter, EGF-induced, beta-lactamase ratio, 5 h; at 7.69 µM (top of the series) unless noted. The essentials:
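Titration-series screen for positive or negative modulators of EC50 EGF-induced signaling in ME-180 cells carrying an AP-1-driven beta-lactamase reporter. After 5 hours at 37 degrees Celsius, CCF4 460nm/530nm emission ratio gave %Activity; AC50 values derived.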

Assay [3] has as its target Cytochrome P450 1A2 (Homo sapiens) (UniProt P05177). Briefly: p450-cyp1a2 (AID 410; calls by dose curve; also: potency is read from the fitted curve at half-maximal effect;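 as to activity change, negative = inhibition: -100% = full effect of reference inhibitor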). To be noted: recombinant CYP1A2, luciferin-ME demethylation, luminescence; series mostly up to 11.4 µM. The essentials: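 Luminescent demethylation readout: Luciferin-ME (100uM, equal to Km) turned over by 20nM CYP1A2 for 60 min at room temperature after NADPH regeneration addition, following 10 min compound preincubation. Normalization used 57 uM furafylline as full inhibition.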

Assay [4] can be described thus: NFAT Signaling Pathway (AID 444).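 Also: carbachol stimulus at about its EC50 of 1 µM final; % is scaled to controls: 0 for no effect and ±100 for the full control effect.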 To be noted: Jurkat NFAT-bla M1, carbachol, beta-lactamase ratio, 5 h; at 7.69 µM (top of the series) unless noted. A digest of the protocol: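 Jurkat cells with NFAT-driven β-lactamase reporter and co-expressed M1 receptor, stimulated with carbachol (final 1 uM, ~EC50), compound titration, 5 h at 37 °C. CCF4 loaded 1 h at RT; 460/530 nm ratio gave %activity and AC50.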

Assay [5] is described as follows: Stat Signaling Pathway (AID 446).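 Also: ME-180 cervical cancer cells given 40 pM IL-6 alongside compound; SIE-controlled beta-lactamase reporter measured as 460/530 nm FRET emission ratio; % is scaled to controls: 0 for no effect and ±100 for the full control effect.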 To be noted: ME-180 (cervical carcinoma) SIE beta-lactamase reporter, IL-6 stimulated, 5 h; at 7.69 µM (top of the series) unless noted. The essentials: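 Normalization used AC90 stimulation (300 pM IL-6) and AC90 inhibition (125 nM pan-JAK inhibitor at 40 pM IL-6). The underlying signal is SIE-driven beta-lactamase in ME-180 cells after 5 h IL-6 exposure with compound.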

The target in assay [6] is Glucocorticoid receptor (Homo sapiens) (UniProt P04150). Briefly: GR-GFP Redistribution (AID 450;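 active = compounds whose dose series gives a full or clear partial fitted curve of increased nuclear translocation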; also: potency is read from the fitted curve at half-maximal effect). The conditions noted are these: U2OS GR-GFP nuclear translocation, laser cytometry, 2 h.
For assay [7] the target is unchanged. The experiment in a line: GR-EFC Redistribution (AID 451; calls by dose curve; also: potency is read from the fitted curve at half-maximal effect). To be noted: CHO-K1 GR-EFC translocation, beta-gal luminescence, 2 h. A digest of the protocol: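 CHO-K1 cells expressing nuclear EA and GR-ED fragments of b-gal; compounds titrated up to 46 uM final, 2 h at 37 C. GR nuclear translocation read as complemented b-gal luminescence after 1 h RT detection.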

In assay [8] the target is Mitogen-activated protein kinase 10 (Mus musculus) (UniProt Q61831). The experiment in a line: JNK3 AlphaScreen Assay (AID 530).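 Also: kinase came from lysate of stimulated human HepG2 cells; signal reports phosphorylation of biotinylated GST-cJun 1-79 at Ser73 with 10 µM ATP; % is scaled to controls: 0 for no effect and ±100 for the full control effect.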 To be noted: JNK3 lysate, c-Jun phosphorylation; series mostly up to 11.4 µM. A digest of the protocol:
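Activity was read by AlphaScreen after JNK3-containing HepG2 lysate (cytokine pre-activated) phosphorylated biotinylated GST-cJun with 10 uM ATP at room temperature. Phospho-Ser73 cJun antibody with Protein-A acceptor beads provided detection.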
For orientation: Alpha assays give light when donor and acceptor beads are brought close together.

In assay [9] the target is 3',5'-cyclic-AMP phosphodiesterase 4B (Homo sapiens) (UniProt Q07343). Briefly: qHTS Assay for Inhibitors of PDE-IV (AID 607; active = well fitted activation curve with a large enough effect in the main read-out, with a control signal flat, not every such curve was filed as active; also: % of control where 0% means no effect). To be noted: HEK293 ACTOne CNG channel cells, membrane potential fluorescence; series mostly up to 22.9 µM. A digest of the protocol:
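HEK293 ACTOne cells with CNG channel (1000/well), endogenous PDE4; membrane potential dye, compounds up to 22.9 uM final. Fluorescence Ex 535/Em 590; RO 20-1724 (100 uM final) as reference.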

Drawing on PubChem BioAssay (NCATS), this text covers Potency, activity change, negative = inhibition and activity, negative = inhibition for 16 compounds.

Each structure is given as a SMILES string. Values without a mark were called inactive. Results filed as inconclusive are left out. The source made the active and inactive calls. Unless noted, calls follow the shape of the dose curve; as a rule, active = well fitted curve in either direction with a large enough effect (not every such curve was filed as active); inconclusive = small, poorly fitted or top-dose-only effect, or another doubt; inactive = flat fitted curve, though single readings scatter.

Sequence of Lysosomal acid glucosylceramidase (Homo sapiens) (P04062 whole entry, looked up): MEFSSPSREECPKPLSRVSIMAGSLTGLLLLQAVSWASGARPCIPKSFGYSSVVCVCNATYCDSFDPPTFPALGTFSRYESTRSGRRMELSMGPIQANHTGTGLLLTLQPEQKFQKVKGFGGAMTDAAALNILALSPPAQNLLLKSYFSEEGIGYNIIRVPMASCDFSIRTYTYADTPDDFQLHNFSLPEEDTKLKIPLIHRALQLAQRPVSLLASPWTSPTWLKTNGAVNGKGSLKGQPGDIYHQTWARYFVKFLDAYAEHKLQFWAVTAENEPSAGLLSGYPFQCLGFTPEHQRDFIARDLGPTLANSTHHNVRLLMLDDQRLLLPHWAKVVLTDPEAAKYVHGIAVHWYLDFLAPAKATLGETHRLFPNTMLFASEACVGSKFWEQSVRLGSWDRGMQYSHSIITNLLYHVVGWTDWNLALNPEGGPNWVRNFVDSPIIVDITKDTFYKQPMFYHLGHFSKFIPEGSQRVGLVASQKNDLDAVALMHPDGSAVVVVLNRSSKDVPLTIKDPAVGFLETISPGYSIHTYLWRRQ
Sequence of 3',5'-cyclic-AMP phosphodiesterase 4B (Homo sapiens) (Q07343 whole entry, looked up): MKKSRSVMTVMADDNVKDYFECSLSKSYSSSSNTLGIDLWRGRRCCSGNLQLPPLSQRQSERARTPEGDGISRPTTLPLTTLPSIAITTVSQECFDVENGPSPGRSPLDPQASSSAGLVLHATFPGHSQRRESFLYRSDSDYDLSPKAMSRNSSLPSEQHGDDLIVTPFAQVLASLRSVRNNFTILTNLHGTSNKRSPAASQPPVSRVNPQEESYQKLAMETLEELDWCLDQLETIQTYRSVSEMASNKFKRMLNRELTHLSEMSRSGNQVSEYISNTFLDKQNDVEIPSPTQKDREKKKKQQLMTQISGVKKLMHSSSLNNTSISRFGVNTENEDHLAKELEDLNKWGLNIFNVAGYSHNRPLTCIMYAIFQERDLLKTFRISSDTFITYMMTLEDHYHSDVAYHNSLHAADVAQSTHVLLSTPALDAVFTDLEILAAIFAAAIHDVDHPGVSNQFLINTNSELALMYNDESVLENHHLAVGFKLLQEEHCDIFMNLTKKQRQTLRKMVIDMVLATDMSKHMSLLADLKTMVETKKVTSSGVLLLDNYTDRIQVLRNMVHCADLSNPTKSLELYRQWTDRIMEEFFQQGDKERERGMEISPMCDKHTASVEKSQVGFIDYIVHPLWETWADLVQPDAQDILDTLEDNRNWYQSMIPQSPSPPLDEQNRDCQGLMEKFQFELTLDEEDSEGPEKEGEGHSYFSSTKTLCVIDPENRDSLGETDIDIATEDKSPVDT
Sequence of Cytochrome P450 1A2 (Homo sapiens) (P05177 whole entry, looked up): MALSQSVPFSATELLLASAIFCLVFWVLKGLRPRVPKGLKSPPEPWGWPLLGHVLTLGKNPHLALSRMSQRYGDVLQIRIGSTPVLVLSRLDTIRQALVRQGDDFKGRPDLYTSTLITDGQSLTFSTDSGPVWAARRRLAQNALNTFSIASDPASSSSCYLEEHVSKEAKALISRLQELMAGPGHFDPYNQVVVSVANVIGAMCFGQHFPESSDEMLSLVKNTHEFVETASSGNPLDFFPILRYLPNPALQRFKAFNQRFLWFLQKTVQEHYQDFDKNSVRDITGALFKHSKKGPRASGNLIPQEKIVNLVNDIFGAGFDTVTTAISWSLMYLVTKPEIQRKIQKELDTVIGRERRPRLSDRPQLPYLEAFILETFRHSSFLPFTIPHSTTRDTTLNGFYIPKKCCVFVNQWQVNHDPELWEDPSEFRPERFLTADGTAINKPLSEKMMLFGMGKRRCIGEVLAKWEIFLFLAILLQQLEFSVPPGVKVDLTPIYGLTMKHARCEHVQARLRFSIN
Sequence of Glucocorticoid receptor (Homo sapiens) (P04150 whole entry, looked up, the tested form may be a part): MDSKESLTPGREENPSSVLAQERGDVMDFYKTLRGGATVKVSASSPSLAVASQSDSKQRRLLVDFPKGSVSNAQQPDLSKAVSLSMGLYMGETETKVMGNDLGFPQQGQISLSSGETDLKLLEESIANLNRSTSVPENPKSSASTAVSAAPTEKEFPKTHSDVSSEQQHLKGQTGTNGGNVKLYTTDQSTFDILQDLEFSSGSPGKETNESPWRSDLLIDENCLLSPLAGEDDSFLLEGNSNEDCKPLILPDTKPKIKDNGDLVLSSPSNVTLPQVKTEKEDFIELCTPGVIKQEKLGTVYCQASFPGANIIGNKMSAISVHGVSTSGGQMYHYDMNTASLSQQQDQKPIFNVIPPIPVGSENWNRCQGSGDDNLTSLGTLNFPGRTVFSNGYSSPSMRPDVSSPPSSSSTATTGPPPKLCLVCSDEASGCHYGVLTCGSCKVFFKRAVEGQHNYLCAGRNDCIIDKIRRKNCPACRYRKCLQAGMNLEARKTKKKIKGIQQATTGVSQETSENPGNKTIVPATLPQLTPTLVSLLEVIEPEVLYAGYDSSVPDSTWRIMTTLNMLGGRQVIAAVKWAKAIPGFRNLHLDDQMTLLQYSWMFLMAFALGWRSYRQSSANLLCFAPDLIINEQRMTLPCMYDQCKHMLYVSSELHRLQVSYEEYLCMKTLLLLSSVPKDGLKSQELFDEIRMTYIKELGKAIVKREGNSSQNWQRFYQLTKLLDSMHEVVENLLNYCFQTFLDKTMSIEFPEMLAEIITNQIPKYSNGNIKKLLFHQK

`CC1(C)O[C@@H]2O[C@H]([C@@H]3COC(C)(C)O3)[C@H](N)[C@H]2O1`: the Potency in assay [1] is above 11.4 µM; in assay [6] it was above 46 µM; in [7], above 9.22 µM. For the same compound, the values for the activity change, negative = inhibition in assay [2], in [3] and in [4] were 5.74%, 8.7% [at 2.29 µM] and 10.1%, respectively. Moreover, in assay [5], the activity, negative = inhibition is 5.21%. The Potency result in assay [8] and in [9] was “inactive” throughout.

Consider `Cc1ccc(S(=O)(=O)Nc2ccccc2C(=O)c2ccc(C)c(C)c2)cc1`, for which the Potency was above 11.4 µM in [1], 0.631 µM (active) in [3], above 46 µM in [6] and above 9.22 µM in assay [7]. In addition, the activity change, negative = inhibition is 5.46% in assay [2] and 2.8% in assay [4]. The activity, negative = inhibition in assay [5] is -2.64%. For the same compound, the Potency result in assay [8] and in assay [9] was “inactive” throughout.

For the compound `C/C(=N/O)[C@@H]1C[C@H](CC(=O)O)C1(C)C`, the values for the Potency in assay [1], in assay [6] and in assay [7] were above 11.4 µM, above 46 µM and above 9.22 µM, respectively. Also, the activity change, negative = inhibition was 10.6% in assay [2] and 9.94% in assay [4]. The Potency entry in assay [3], in assay [8] and in assay [9] was “inactive” each time. The activity, negative = inhibition in assay [5] is 18.2%.

Take `N[C@@H]1[C@@H]2[C@@H]3C[C@H]4N(CC[C@@]14C(=O)C(=O)O)CC3=CCO[C@@H]2CC(=O)O`: the Potency in assay [1] is above 11.4 µM; in assay [6], above 46 µM; in assay [7], above 9.22 µM. For the same compound, the activity change, negative = inhibition in assay [2] is -3.74%; in assay [4] it was 4.96%. Moreover, the Potency entry in assay [3], in assay [8] and in assay [9] was “inactive” each time. The activity, negative = inhibition in assay [5] is 6.97%.

For `C/C(=C\c1ccc(Cl)cc1)C(C)(C)C(=O)O`, the Potency in assay [1] was above 11.4 µM; in [6], above 46 µM; in assay [7], above 9.22 µM. Moreover, the activity change, negative = inhibition in assay [2] is 2.81%; in [4], -8.85%. In addition, the Potency entry in assay [3], in [8] and in assay [9] was “inactive” each time. Besides, the activity, negative = inhibition in assay [5] was -7.44%.

Turning to `O=C(O)C(Cc1ccccc1-c1ccccc1)C(=O)O`, the Potency in [1] was above 11.4 µM; in [6], above 46 µM; in assay [7], above 9.22 µM. In addition, the activity change, negative = inhibition in assay [2] was 12.3%; in [4], 3.57%. Also, the Potency result in assay [3], in [8] and in assay [9] was “inactive” each time. For the same compound, the activity, negative = inhibition in assay [5] is -0.388%.

For `OCCSCc1ccccc1`, the Potency is above 11.4 µM in assay [1], above 46 µM in [6] and above 9.22 µM in assay [7]. The activity change, negative = inhibition in assay [2] was 2.72%; in assay [4] it was 3.48%. Besides, the Potency result in assay [3], in assay [8] and in assay [9] was “inactive” throughout. The activity, negative = inhibition in [5] is 4.23%.

`O=C(O)[C@H](Cc1cc(I)c(O)c(I)c1)C1CCCCC1`: the Potency in assay [1] is above 11.4 µM; in assay [6], above 46 µM; in assay [7], above 9.22 µM. Further, the activity change, negative = inhibition is -29.2% in assay [2], -8.8% [at 2.29 µM] in assay [3] and 1.46% in assay [4]. For the same compound, the activity, negative = inhibition in assay [5] is -16%. Further, the Potency entry in [8] and in [9] was “inactive” each time.

With `CCc1ncc(CO)n1Cc1cccc2ccccc12`, the Potency in [1] was above 11.4 µM; in assay [6], above 46 µM; in assay [7] it was above 9.22 µM. Also, the activity change, negative = inhibition in assay [2] was 11.3%; in [4], 6.66%. For the same compound, the Potency entry in assay [3], in [8] and in assay [9] was “inactive” each time. Moreover, the activity, negative = inhibition in assay [5] is 10.1%.

`CC(=O)N[C@H](Cc1ccc(O)cc1)C(=O)O`: the Potency in assay [1] was above 11.4 µM; in assay [6], above 46 µM; in assay [7], above 9.22 µM. In addition, the activity change, negative = inhibition is -0.588% in assay [2] and -3.29% in assay [4]. The Potency entry in [3], in [8] and in [9] was “inactive” throughout. Further, the activity, negative = inhibition in [5] is -0.609%.

On to `C[N+](C)(N)Cc1csc(-c2ccc(Cl)cc2)n1`, for which the Potency in assay [1] was above 11.4 µM; in assay [6], above 46 µM; in assay [7], above 9.22 µM. In addition, the activity change, negative = inhibition in assay [2] was 8.47%; in [3], -4.2% [at 2.29 µM]; in assay [4] it was -11.8%. The activity, negative = inhibition in assay [5] was 0.559%. Also, the Potency entry in [8] and in assay [9] was “inactive” throughout.

As for `Nc1ccccc1CCCC(=O)O`, the Potency in assay [1] was above 11.4 µM; in assay [6], above 46 µM; in [7], above 9.22 µM. Also, the figures for the activity change, negative = inhibition in assay [2] and in assay [4] were -5.22% and 0.568%, respectively. Besides, the Potency entry in assay [3], in [8] and in assay [9] was “inactive” throughout. The activity, negative = inhibition in assay [5] was 4.31%.

For `NCCc1nc(-c2nc(C(=O)O)cs2)cs1`, the Potency is above 11.4 µM in [1], above 46 µM in assay [6] and above 9.22 µM in assay [7]. Besides, the activity change, negative = inhibition was -1.29% in [2] and -25.9% in assay [4]. Moreover, the Potency entry in assay [3], in [8] and in assay [9] was “inactive” in each case. In addition, the activity, negative = inhibition in assay [5] was -10%.

For `O=S(=O)(O)[C@@H](CO)c1ccccc1` (tested in a mixture with another compound), the values for the Potency in [1], in [6] and in assay [7] were above 11.4 µM, above 46 µM and above 9.22 µM, respectively. Further, the activity change, negative = inhibition is -0.645% in assay [2], -1.9% [at 2.29 µM] in assay [3] and 3.56% in assay [4]. The activity, negative = inhibition in [5] was -7.29%. For the same compound, the Potency entry in assay [8] and in [9] was “inactive” throughout.

For the compound `CN(C)S(=O)(=O)c1nc(Cl)c2[nH]cnc2n1`, the values for the Potency in assay [1], in [6] and in assay [7] were above 11.4 µM, above 46 µM and above 9.22 µM, respectively. Besides, the activity change, negative = inhibition in assay [2] was 1.09%; in assay [4], 17.4%. Moreover, the Potency result in [3], in assay [8] and in [9] was “inactive” in each case. Further, the activity, negative = inhibition in assay [5] was -1.44%.

For the compound `O=C(O)c1cc2c(cc1S(=O)(=O)O)[C@H]1[C@@H]([C@H]3[C@H]2[C@@]2(Cl)C(Cl)=C(Cl)[C@]3(Cl)C2(Cl)Cl)[C@]2(Cl)C(Cl)=C(Cl)[C@@]1(Cl)C2(Cl)Cl`, the Potency in assay [1] was above 11.4 µM; in assay [6], above 46 µM; in assay [7], above 9.22 µM. The figures for the activity change, negative = inhibition in assay [2] and in [4] were 5.22% and 0.12%, respectively. The Potency entry in assay [3], in assay [8] and in assay [9] was “inactive” throughout. Also, the activity, negative = inhibition in assay [5] is -4.58%.
